This is a sample that favours compounds with a hit; in the whole collection about 6% have one here.
D1 PAM: Potentiators of Human D1 Dopamine Receptor: qHTS. HEK293 TREx D1 cells, calcium flux, dopamine EC20 potentiation. potentiation, % at 10 µM. 360,000 tested, 0.036% active. AID 504651, 2011; in the data active = potentiation above about 30%; also: 0% is about no effect
DRD3 antagonist: qHTS of D3 Dopamine Receptor Antagonist: qHTS | max response, negative = inhibition, % | D(3) dopamine receptor (Homo sapiens), P35462 | D3R cells, DiscoveRx beta-arrestin luminescence, antagonist mode; active compounds read low | 360,000 tested, 2.5% active; in the data active = max response below about -50%; inconclusive = no clear call, values can overlap the other calls; also: % is scaled to controls: 0 for no effect and ±100 for the full control effect
Target sequence (P35462 whole entry, looked up): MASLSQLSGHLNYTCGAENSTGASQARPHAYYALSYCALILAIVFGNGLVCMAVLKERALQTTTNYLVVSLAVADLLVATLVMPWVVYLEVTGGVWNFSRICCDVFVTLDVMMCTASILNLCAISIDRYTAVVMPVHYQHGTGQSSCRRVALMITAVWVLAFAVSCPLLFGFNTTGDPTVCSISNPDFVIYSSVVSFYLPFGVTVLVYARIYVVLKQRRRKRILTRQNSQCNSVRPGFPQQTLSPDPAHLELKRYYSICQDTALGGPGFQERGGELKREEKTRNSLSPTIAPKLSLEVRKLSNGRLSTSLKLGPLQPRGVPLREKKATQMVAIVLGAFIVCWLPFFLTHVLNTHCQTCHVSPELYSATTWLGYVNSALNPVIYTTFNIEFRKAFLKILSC
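Cells plated overnight at 1500 cells/well, then exposed to library compounds with dopamine controls for 90 minutes at 37 degrees C. DiscoveRx reagent added for 30–60 minutes at room temperature; luminescence read, quantitative HTS format.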
D3 ag: qHTS of D3 Dopamine Receptor Agonist: qHTS | D(3) dopamine receptor (Homo sapiens), P35462 | 410,000 tested, 0.58% active | max activation, % | AID 652048, 2013 | D3R DiscoveRx beta-arrestin cells, luminescence, 90 min; in the data active = max activation above about 30%; also: 0% is about no effect
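Agonist-mode cell screen: cells plated at 1500/well and incubated overnight at 37 °C, then exposed to library compounds for 90 min at 37 °C. Detection reagent was added for 30–60 min at room temperature, and luminescence was read.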
D1 ag: Allosteric Agonists of the Human D1 Dopamine Receptor: qHTS; D(1A) dopamine receptor (Homo sapiens), P21728; HEK293 T-REx D1 cells, calcium flux, agonist mode; activation, % at 2 µM; 360,000 tested, 1% active; in the data active = activation above about 30%; also: 0% is about no effect
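Inducible HEK293 T-REx D1 cells, force-coupled to calcium signalling, were plated at 4000 cells/well with tetracycline and held overnight at 30 C. After no-wash calcium dye loading, compound-evoked calcium rise over 180 s flagged agonists.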
D1 antagonist: Antagonist of Human D 1 Dopamine Receptor: qHTS; AID 504652, 2011; HEK293 TREx D1 cells, calcium flux, dopamine EC80; active compounds read low; activity change, negative = inhibition, % at 10 µM; 360,000 tested, 3.2% active; D(1A) dopamine receptor (Homo sapiens), P21728; in the data active = activity change below about -30%; also: % is scaled to controls: 0 for no effect and ±100 for the full control effect
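Tetracycline-induced HEK293 T-REx cells with force-coupled D1 receptor were loaded with a no-wash calcium dye. Compound was added after a 10 s baseline and read kinetically for 180 s; EC80 dopamine was then added and calcium flux followed another 180 s.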
The depositor's hits bear a star; ? = inconclusive; · = not tested or not shown; ! = not active in a repeat.

SMILES	D1 PAM	DRD3 antagonist	D3 ag	D1 ag	D1 antagonist
CCOC(=O)N1CCN(C(=O)c2ccc3c(c2)N(Cc2ccccc2)CCS3)CC1	-4	4	1	4	-34*
O=C(Nc1cccnc1)c1ccc(F)cc1	-3	-25	-1	0	-2
O=C(Cn1cc(COc2cc(F)cc(F)c2)nn1)c1ccc(O)cc1	·	-24	4	·	·
CCOc1cc(/C=N/NC(=O)CSc2nncn2C)ccc1OCC(N)=O	5	-11	-15	5	17
COc1cc(N)c(Cl)cc1NC(=O)c1ccccc1	-4	2	3	4	-55*
CCS(=O)(=O)N1CCC2(CC1)OCCN2S(=O)(=O)c1ccccc1	·	-14	-5	·	·
Cc1ccc(C(=O)Nc2ccc(C(=O)N/N=C/c3ccccn3)cc2)cc1	-11	2	4	2	-38*
CN(C)CCNc1ncnc2c1cnn2-c1cccc(Cl)c1	-2	·	-17	37*	0
CCn1c(-c2ccc(C(C)(C)C)cc2)n[nH]c1=S	-2	-30	-7	5	-12
Cc1ccccc1NC(=S)NC(=O)COc1ccccc1C	7	11	5	4	15
Cc1ccc(C)c(NC(=O)C2(C)CCCN2C(=O)C(C)C)c1 (centres undefined)	·	9	10	·	·
O=C1NC2=C(C(=O)CCC2)C(c2ccc3ncccc3c2)N1 (centres undefined)	0	-3	-6	3	-40*
Cc1cc(C(C)(C)C)ccc1OCCN1CCCC1	0	-64*	0	9	5
Cc1nn(-c2ccccc2)c2[nH]c(=O)c(CNc3ccc4c(c3)OCCO4)cc12	5	-25	0	0	4
CC(C)(Cc1ccccc1)/[N+]([O-])=C\c1ccc(C(F)(F)F)cc1	-6	7	2	-1	-4
CC(C)C[C@@H](CN)NC(=O)c1nc[nH]c1C(=O)N[C@@H](Cc1c[nH]c2ccccc12)C(=O)CNC[C@H](C)NC(=O)c1nc[nH]c1C(=O)N[C@@H](CC(=O)O)C(=O)O	·	-53*	-31	·	·
c1ccc(-c2ccccc2OCCCCN2CCCCC2)cc1	-6	-71*	-38	9	-8
CCN1CCN(C(=O)c2cc3sccc3n2CC(=O)c2ccccc2)CC1	-5	-56*	-38	2	13
COc1ccccc1-c1ccc(/C=C2/C=C(C)OC2=O)o1	-18	-4	1	4	-20
Cc1cc(Nc2cccc([N+](=O)[O-])c2)n2c(nc3ccccc32)c1C#N	-7	-93*	4	26	-35*
O=C(O)c1c(Cl)c(Cl)c(Cl)c(Cl)c1C(=O)N1CCOCC1	-3	0	-7	4	-35*
Cc1cc2c(cc1S(=O)(=O)N(CCO)Cc1ccccc1)OCC(=O)N2	-4	·	0	3	6
Cc1cc(C)nc(Nc2ncc(O)n2-c2ccc(Br)cc2)n1	-7	-20	-3	10	-48*
CCOc1ccc(NS(=O)(=O)c2ccc(NC(=S)NC(C)=O)cc2)cc1	-5	-27	-9	95*	-11
CN(C(=O)c1ccc(NC(=O)C2CCCN(C(=O)OC(C)(C)C)C2)cc1)C1CCCC1 (centres undefined)	·	16	13	·	·
SMILES	D1 PAM	DRD3 antagonist	D3 ag	D1 ag	D1 antagonist
COc1ccc(N(CC(=O)NC2CCCCC2)C(=O)CNC(=O)c2ccco2)cc1	0	?	-2	1	-2
O=C(NC1CCCCC1)C(c1ccccc1)n1c(=O)c(-c2cc3ccccc3[nH]2)nc2ccccc21 (centres undefined)	·	-3	-5	·	·
CCCNC(=O)c1ccc(CN2CCc3ccccc3C2)cc1	-2	-15	-30	1	10
CCCC(=O)NC(=S)c1c(C)n(C)n(-c2ccccc2)c1=O	3	72	38*	4	1
COc1ccc(NC(=O)CNS(=O)(=O)c2ccc(Cl)cc2)cc1OC	-3	60	1	4	-20
COc1cc(CNCCO)cc(Cl)c1OCc1ccc(Cl)cc1Cl	8	-29	-9	154*	-3
CCC1CCCCN1Cc1cn2c(-c3ccc(Br)cc3)nnc2s1 (centres undefined)	-4	·	-3	0	-32*
OC[C@@H]1CN(Cc2cccs2)C[C@H](n2cnc3c(NCc4ccc(F)cc4)ncnc32)O1	·	0	-12	·	·
O=C1CC[C@@H]2CC3(C[C@@H]4CCN1[C@H]24)Nc1cc(Cl)ccc1NC3=NC1CCCCC1 (some centres undefined)	·	-63*	-35	·	·
COc1ccccc1N1CCN(C(=O)CCC(=O)N2CCN(c3ccc(F)cc3)CC2)CC1	-3	11	8	7	-27
O=C(N/N=C/c1c(O)ccc2ccccc12)c1cccnc1	5	25	26	42*	6
O=C1N[C@@H](Cc2ccccc2)C(=O)N2CCC[C@@H]12	-2	-16	-7	6	11
Cc1cccc(NC(=O)CCC(=O)N2CCOCC2)n1	2	?	2	4	11
N#Cc1ccccc1CSc1ccc(-c2nc3ccccc3[nH]2)cn1	-6	20	-5	15	-35*
COc1ccc(C(=O)CCN2CCN(c3ccccc3OC)CC2)cc1	-12	-83*	-21	5	-46*
CCCCCCn1nc(C(=O)OCC(=O)c2c(N)n(C)c(=O)n(C)c2=O)c2ccccc2c1=O	5	71	32*	6	15
C[C@@H](CO)NC(=O)[C@H]1O[C@@H](n2ccc(=O)[nH]c2=O)[C@H](O)[C@@H]1O	·	9	8	·	·
COc1ccc(CNc2ncc(-c3ccccc3)n2C)c(OC)c1OC	-2	1	2	3	-30*
COCCNC(=O)CCc1c(C)nc2c(-c3ccc(F)cc3)c(C)nn2c1C	-7	-10	-10	1	-22
O=C(COc1ccccc1F)Nc1ccc2oc(-c3cccc(Cl)c3)nc2c1	-1	·	13	0	20
O=c1/c(=C\c2ccc(O)cc2)sc2n1C(c1ccccc1)C(c1ccccc1)=NN=2 (centres undefined)	-10	-59*	-28	33*	-51*
CCOC(=O)C1CCCN(S(=O)(=O)c2ccc3[nH]c(=O)ccc3c2)C1 (centres undefined)	-4	·	3	3	2
COc1ccc(-c2noc(CCC(=O)NCCCN3CCN(c4ccc(F)cc4)CC3)n2)cc1	-16	-23	-13	35*	-73*

Screens as filed in PubChem.
